Test results from PubChem BioAssay (Tox21).
Results filed as inconclusive are left out. Values without a mark were called inactive. Calls come from the whole dose curve.

Assay: qHTS assay to identify small molecule agonists of the AP-1 signaling pathway - cell viability counter screen (AID 1159525); note: nearly all actives have a fitted effect of over 55% in size
Conditions: ME-180 (cervical carcinoma) AP-1-bla cells viability, ATP luminescence, 5 h; series mostly up to 76.8 µM; viability change, negative = cytotoxic: at the top concentration
From the text: National Center for Advancing Translational Sciences [NCATS]
NIH Chemical Genomics Center [NCGC]
U.S. Environmental Protection Agency [EPA]
National Institutes of Environmental Health Sciences [NIEHS]
National Toxicology Program [NTP]
U.S. Food and Drug Administration [FDA]
Activator protein-1 (AP-1), a transcription factor, plays an important role in tumor genesis by regulating genes involved in cell proliferation, differentiation, apoptosis, and angiogenesis. AP-1 activity is induced by a complex network of signaling pathways that involves extracellular signals, such as growth factors. The AP-1 protein complex formed from c-Fos and c-Jun binding to the AP-1 response element results in transcriptional activation of genes containing such elements within their promoter.
Low molecular weight molecules have been discovered and developed to modulate various components of these signaling pathways, for example, MAP kinase inhibitors. However, many points of pathway modulation remain untested due to the lack of chemical probes making this signaling locus of general interest.
Using a beta-lactamase reporter-gene under control of the AP-1 response element, a cell-based assay [CellSensor(TM) AP-1-bla ME-180 developed by Invitrogen Corp.] was used to measure EGF-induced signaling. The Tox21 10K library compounds were measured for their ability to positively modulate the action of EC50 EGF on reporter gene activity. Compounds were screened in a 15-pt titration series in 1536-well format. The cytotoxicity of the Tox21 compound library against this cell line was tested in parallel by measuring the intra cellular ATP content in the same wells.
Tox21 Assay Protocol Summary:
2500 cells/5uL in Opti-MEM medium containing 0.5% dialyzed FBS, 0.1 mM NEAA, 1 mM sodium pyruvate and 10 mM HEPES was dispensed into 1536-well black wall/clear bottom plates using a Multidrop dispenser and cells were cultured at 37 degrees Celsius overnight. Next day 23 nL of compounds dissolved in DMSO, positive controls or DMSO were delivered to each well using a pin tool. The plates were incubated at 37 degrees Celsius for 5 hours. 1 uL of LiveBLAzerTM B/G FRET substrate (Solution A+B+C+D) was added to each well using a Flying Reagent Dispenser. After incubated at room temperature for 2.5 hours the plates were measured on an EnVision plate reader at Excitation 405nm, Emission1=460nm and Emission 2=530nm. The %Activity was determined from the ratio of 460nm/530nm.
After the plates were read for Beta-Lactamase assay on Envision; 3 ul Cell Titer Glo (Promega) was added to measure the cytotoxicity and the plates were then incubated at RT in dark for 30 min. The luminescence was read on ViewLux (Perkin Elmer, Shelton, CT) using 6 sec exposure. ViewLux data was expressed as relative luminescence units.
For primary data analysis, raw plate reads for each titration point were first normalized relative to […] EGF control (100%) and DMSO only wells (basal, 0%).
For primary data analysis for viability assay, raw plate reads for each titration point were first normalized Tetra n-octyl ammonium bromide control (-100%) and DMSO (control, 100%).

| SMILES | viability change, negative = cytotoxic |
| --- | --- |
| O=C(O)c1ccc(Cl)cc1Cl | 8.11% |
| COc1ccc(C2CNC(=O)C2)cc1OC1CCCC1 (stereo not given) | 4.12% [at 35.3 µM] |
| CC(C)CC(=O)O | 3.36% |
| CN1C(C)(C)CCCC1(C)C | 5.94% [at 35.3 µM] |
| O=S(=O)(O)CCN1CCN(CCO)CC1 | 12% |
| COc1ccc(Br)c(C)c1 | -0.686% |
| C=Cc1ccccn1 | 0.0296% |
| CC(CC=O)CCCC(C)(C)O (stereo not given) | 1.91% |
| CCCCCCCCOS(=O)(=O)O | 0.849% |
| CCCOC(OCCC)OCCC | 2.62% |
| COc1ccc2nc(SCc3ncc(C)c(OC)c3C)[nH]c2c1 | 1.92% [at 35.3 µM] |
| O=C(CS(=O)Cc1ccco1)NC/C=C\COc1cc(CN2CCCCC2)ccn1 (stereo not given) | -0.608% [at 35.3 µM] |
| Cc1nc2n(c(=O)c1CCN1CCC(c3noc4cc(F)ccc34)CC1)CCC[C@H]2O | 2.97% [at 15.8 µM] |
| CN(C)c1ccc(C=O)cc1 | -0.0742% |
| Cc1ccc(S(=O)(=O)O)c(C)c1 | -18.1% |
| COc1ccc(OC)c(Cl)c1 | 7.21% |
| C[C@H](CCC(=O)O)[C@H]1CC[C@H]2[C@@H]3C(=O)C[C@@H]4CC(=O)CC[C@]4(C)[C@H]3CC(=O)[C@]12C | 6.56% [at 35.3 µM] |
| C=CC(OCC)OCC | -2.68% |
| CCN(C)C(=O)Oc1cccc([C@H](C)N(C)C)c1 | 1% [at 35.3 µM] |
| CC(=O)/C=C/C1C(C)=CCC(C)C1(C)C (stereo not given) | 2.95% |

| SMILES | viability change, negative = cytotoxic |
| --- | --- |
| COc1cc(C(=S)N2CCOCC2)cc(OC)c1OC | 2.77% [at 35.3 µM] |
| Cc1ccccc1OCC(O)CO (stereo not given) | -5.46% [at 35.3 µM] |
| CC(C)NCC(O)COc1ccc(COCCOC(C)C)cc1 (stereo not given) | -4.36% [at 35.3 µM] |
| CCCC/C=C/C=C\C=O | 0.304% |
| CCC(CC)CO | -0.972% |
| O=C1c2cccc3c2[C@H](CCC3)CN1[C@@H]1CN2CCC1CC2 | -6.59% [at 35.3 µM] |
| CNS(=O)(=O)CCc1ccc2[nH]cc(C3CCN(C)CC3)c2c1 | -2.82% [at 35.3 µM] |
| O=C(OCc1ccccc1)C(=O)OCc1ccccc1 | -2.1% |
| CC(C)c1ccc2cc(C(C)C)ccc2c1 | -5.92% |
| ClCCCl | 0.425% |
| CN(CCOc1ccc(NS(C)(=O)=O)cc1)CCc1ccc(NS(C)(=O)=O)cc1 | 0.95% [at 35.3 µM] |
| C[Si](C)(C)C | 1.84% |
| CCOC(=O)c1ccc(OC(=O)CCCCCN=C(N)N)cc1 | 0.427% [at 35.3 µM] |
| C=C(C)C(=O)OCCN(CC)CC | 1.01% |
| OCCN(CCO)c1cccc(Cl)c1 | -0.589% |
| Cc1cccc2nccnc12 | -2.24% |
| Cc1cccc(C)c1NC(=O)c1ccccc1C(=O)O | 0.493% [at 35.3 µM] |
| Oc1cn2c(n1)Nc1ccc(Cl)c(Cl)c1C2 | -0.119% [at 15.8 µM] |
| CCCCOC(=O)c1ccccc1 | 2.74% |
| CC(C)=O | -1.64% |
